From PubChem
CIT2 TOR yeast – yeast TOR pathway CIT2-GFP modulation; S. cerevisiae CIT2-GFP strain, flow cytometry, 3 h; 100 means same as DMSO wells; GFP response vs DMSO, % at 10 µM; 320,000 compounds, 0.065% hits;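 active = GFP response relative to DMSO above a set limit, near the screen mean plus 3 SD, cut at about 150% in these data; inconclusive = Fewer than 70 cells measured for a yeast strain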;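 also: ratio of well median GFP fluorescence to mean of DMSO wells on the plate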
RPL19A TOR yeast – yeast TOR pathway RPL19A-GFP modulation; 330,000 compounds, 0.3% hits; S. cerevisiae RPL19A-GFP strain, flow cytometry, 3 h; hits give low values; percent response vs DMSO, % at 10 µM;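 active = percent response vs DMSO below 50%; inconclusive = fewer than 70 events counted for the yeast strain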;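 also: median channel GFP fluorescence of the barcoded RPL19A-GFP strain; lower means less RPL19A-GFP as with rapamycin TOR inhibition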
AGP1 TOR yeast – alters AGP1-GFP fluorescence in TOR pathway yeast screen; S. cerevisiae AGP1-GFP multiplex flow cytometry, 3 h; GFP as percent of DMSO wells; GFP response vs DMSO, % at 10 µM; 320,000 compounds, 0.02% hits; AID 2066;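 active = GFP response relative to DMSO above a set limit, near screen average plus 3 SD, cut at about 150% in these data; inconclusive = fewer than 70 cells counted for the yeast strain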;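 also: median GFP channel fluorescence of the gated AGP1 strain per well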
Efflux pump mplx – antifungal efflux pump inhibition, Nile Red retention. inhibition, % at 10 µM. S. cerevisiae Candida pump triplex. 330,000 compounds, 0.44% hits. AID 485275;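 active = plate passing quality check with inhibition over a set limit, or well fluorescence over plate mean plus 4 SD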;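 also: Nile Red retained in pooled yeast measured as flow cytometry median fluorescence; higher means more Nile Red kept so more efflux inhibition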
LAP4-GFP MLPCN – alters LAP4-GFP fluorescence in TOR pathway yeast screen; GFP response vs DMSO, % at 10 µM; 320,000 compounds, 0.34% hits; S. cerevisiae LAP4-GFP multiplex, flow cytometry GFP, 3 h; median GFP as percent of DMSO wells;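 active = GFP response vs DMSO above a set limit, about the screen mean plus 3 SD, cut at about 150% in these data; inconclusive = under 70 cell events counted for the yeast strain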
MEP2-GFP yeast – yeast TOR pathway MEP2-GFP modulation; S. cerevisiae MEP2-GFP strain, flow cytometry GFP, 3 h; 100% = DMSO control level; GFP response vs DMSO, % at 10 µM; 330,000 compounds, 0.51% hits; AID 2016;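 active = GFP response versus DMSO above a set limit, roughly screen mean plus 3 SD, cut at about 180% in these data; inconclusive = fewer than 70 cells counted for a yeast strain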;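 also: median GFP fluorescence of the barcode-gated MEP2-GFP cells per well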
Each line names hits and unclear results; the compound was inactive in the other large screens; [ ] = another dose, or the depositor's remark. This is a sample that favours compounds with a hit; in the whole collection about 1.3% have one here.

COc1ccc2c3c([nH]c2c1)C(C)=NCC3	CIT2 TOR yeast inconclusive, MEP2-GFP yeast 259[may fluoresce violet]
O=c1[nH]c(=O)n(-c2ccc(Br)cc2)c(O)c1C=NCCN1CCCCC1	none
Cn1c(O)c(C=NC2C(=O)C3(C)CCC2C3(C)C)c(=O)n(C)c1=O (configuration not stated)	none
CCC1(C2=NCCN2)Cc2ccccc2O1 (configuration not stated)	none
Cc1ccc(Cn2cc(C=O)c(-c3ccc(C)cc3)n2)cc1	none
CCN(CC)c1ccccc1	none
CCN1C(=O)/C(=C/c2ccc(N(CC)CC)cc2OC)C(=O)NC1=S	none
CC1=NCCc2c1[nH]c1cc(O)ccc21	CIT2 TOR yeast inconclusive, MEP2-GFP yeast 197[may fluoresce violet]
O=C(/C=C/c1ccccc1)c1c(O)n(CCc2ccccc2)c(=O)[nH]c1=O	none
CN1[C@@H]2CC[C@H]1CC(OC(=O)C1C=Nc3ccccc31)C2 (some centres not stated)	LAP4-GFP MLPCN 186, MEP2-GFP yeast 177
CC[C@H](C)/C=C(C)/C=C/C1=CC2=C(Cl)C(=O)[C@](C)(OC(C)=O)C(=O)C2=CO1	CIT2 TOR yeast inconclusive, RPL19A TOR yeast 38[may fluoresce violet]
COC(=O)C1=C(c2ccc(OC(F)(F)F)cc2)C[C@@H]2CC[C@H]1N2C(=O)NC1CCCCC1	none
CN(C)CC1CSCCC1(O)c1ccc(Cl)cc1 (configuration not stated)	CIT2 TOR yeast inconclusive, RPL19A TOR yeast 45[may fluoresce violet], AGP1 TOR yeast inconclusive, MEP2-GFP yeast 205[may fluoresce violet]
O=c1[nH]c(=O)n(Cc2ccc(F)cc2)c(O)c1C=NCCN1CCCCC1	MEP2-GFP yeast 179
CC(=O)CC(c1ccccc1[N+](=O)[O-])c1c(O)c2ccccc2oc1=O (configuration not stated)	none
O=C(c1ccccc1)c1ccc(N=Nc2c(O)[nH]c(=O)[nH]c2=O)cc1	CIT2 TOR yeast inconclusive, MEP2-GFP yeast 227[may fluoresce violet]
COc1ccc2[nH]cc(C3=CCNCC3)c2c1	CIT2 TOR yeast 171, LAP4-GFP MLPCN 174, MEP2-GFP yeast 183
CCC(=NC1CC1)c1c(O)n(-c2ccc(OC)cc2)c(=O)[nH]c1=O	none
CCOc1cc(/C=C2\C(=O)NC(=O)N(C)C2=O)cc([N+](=O)[O-])c1O	none
O=c1[nH]c(=O)n(-c2ccccc2Cl)c(O)c1C=NCCN1CCCCC1	none
O=C(Cc1ccccc1)Oc1ccccc1N1C(=O)CCC1=O	none
Nc1ccc(N=Nc2ccccc2)cc1	LAP4-GFP MLPCN 190
COC(=O)C1=C(c2cccc(C#N)c2)C[C@@H]2CC[C@H]1N2C(=O)NCc1ccco1	none
Cc1ccc(/C=C2\C(=O)NC(=O)N(CC3CCCO3)C2=O)s1 (configuration not stated)	LAP4-GFP MLPCN 191
CN(C)CC1CSCCC1(O)c1ccc(C(F)(F)F)cc1 (configuration not stated)	none
CC[C@@]1(O)C(=O)OCc2c1cc1n(c2=O)Cc2cc3ccccc3nc2-1	LAP4-GFP MLPCN 160
Cc1cc(C=C2C(=O)N(C)C(=S)N(C)C2=O)c(C)n1-c1ccncc1	LAP4-GFP MLPCN 157
CC(C)n1c(=O)c(C=Nc2ccc(F)cc2)c(O)n(Cc2ccco2)c1=O	none
O=C1CN(O)C(c2ccccc2)=c2cc(Cl)ccc2=N1	none
C[C@@H]1O[C@@H](O[C@@H]2C=C3CC[C@@H]4C(CC[C@]5(C)[C@@H](c6ccc(=O)oc6)CC[C@]45O)[C@@]3(C)CC2)[C@H](O)[C@H](O)[C@H]1O (some centres not stated)	none
CCOC(=O)C(O)(c1ccc(NC(=S)NC(=O)c2ccc(Cl)cc2Cl)c(C)c1)C(F)(F)F (configuration not stated)	CIT2 TOR yeast inconclusive, RPL19A TOR yeast 28[may fluoresce violet], AGP1 TOR yeast inconclusive, LAP4-GFP MLPCN inconclusive, MEP2-GFP yeast 215[may fluoresce violet]
Cc1cc(N=Nc2ccccc2C)ccc1N	none
CCN(CC)c1ccc(/C=C2\C(=O)NC(=O)N(CC3CCCO3)C2=O)cc1 (configuration not stated)	none
CC(=O)OC1N=C(c2ccccc2)c2cc(Br)ccc2NC1=O (configuration not stated)	none
CN1C(=O)C(=Cc2ccc(SC3CCCCC3)o2)C(=O)N(C)C1=O	LAP4-GFP MLPCN 151
O=C(O)c1cccc(N=Nc2c(O)[nH]c(=O)[nH]c2=O)c1	none
N#CC(C#N)=NNc1ccc(-n2ccc(C(F)(F)F)n2)cc1	LAP4-GFP MLPCN 198
COc1cc2c(cc1OC)C(C(=O)NC(C)C)C1CCCCN1C2=O (configuration not stated)	CIT2 TOR yeast inconclusive, RPL19A TOR yeast 31[may fluoresce violet], AGP1 TOR yeast inconclusive, MEP2-GFP yeast 498[may fluoresce violet]
O=C1NC(=S)N(c2ccccc2)C(=O)/C1=C/c1ccco1	LAP4-GFP MLPCN 157
CC(=O)OC1N=C(c2ccc(Cl)cc2)c2cc(Br)ccc2NC1=O (configuration not stated)	CIT2 TOR yeast inconclusive, MEP2-GFP yeast 451[may fluoresce violet]
Cc1ccnc(-n2c(C)cc(C=C3C(=O)N(C)C(=S)N(C)C3=O)c2C)c1	none
COc1cc(/C=C/C(=O)c2c(O)n(CCc3ccccc3)c(=O)[nH]c2=O)ccc1O	MEP2-GFP yeast 585
C[N+]1(CC2COC(c3ccco3)O2)CCCCC1 (configuration not stated)	CIT2 TOR yeast inconclusive, MEP2-GFP yeast 249[may fluoresce violet]
C[CH2][Hg][S]c1ccccc1C(=O)O	Efflux pump mplx 3.0
CCN(CC)c1ccc(/C=C/[N+](=O)[O-])cc1	LAP4-GFP MLPCN 160
O=C1NC(=O)N(CCc2ccc(F)cc2)C(=O)/C1=C/c1ccco1	LAP4-GFP MLPCN 182
COc1ccc2c(c1)[nH]c1c(C)nccc12	none
